An excerpt weighted towards active compounds, which were near 19% of everything screened.
Cycloheximide cs = Cycloheximide Counterscreen for Small Molecule Inhibitors of Shiga Toxin. 300,000 tested, 12% active. max response, %. cell reporter, cycloheximide protein synthesis inhibition counterscreen; in the data active means max response mostly above about 13%, no sharp cut-off; inactive means mostly below about 14%; further: read at 38.3 µM for the half of the compounds with a filed dose
Pf growth 96h = Primary qHTS for delayed death inhibitors of the malarial parasite plastid, 96 hour incubation. Potency, µM (highest dose often 28.7 µM), usual class: inhibitors. P. falciparum luciferase reporter growth, 96 h. 320,000 tested, 6.9% active
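Luminescence readout: decreased luciferase signal marks inhibited growth of reporter-expressing P. falciparum in infected red cells (2% hematocrit, 0.05% parasitemia final), exposed to compound two generations (96 h, 37 C, 5% CO2).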
MARV entry inh = qHTS for inhibitors of binding or entry into cells for Marburg Virus; Marburg virus pseudotyped entry inhibition, cell reporter; Potency, µM (top dose mostly 37.8 µM), usual class: inhibitors; 300,000 tested, 1.8% active; AID 540276, 2011; calls by dose curve; tested in HEK293 cells
Pf growth 48h = Primary qHTS for delayed death inhibitors of the malarial parasite plastid, 48 hour incubation | P. falciparum luciferase growth in erythrocytes, 48 h | Potency, µM (titrated, usually from 28.7 µM), usual class: inhibitors | 310,000 tested, 5.9% active | AID 504832, 2011
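First compound was added to culture medium, then infected red cells at 0.1% parasitemia and 2% hematocrit (final). After incubation at 37 C under 5% CO2, luciferase detection reagent was dispensed and light output recorded.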
LASV entry inh = qHTS for Inhibitors of binding or entry into cells for Lassa Virus; Lassa virus pseudotype entry inhibition, cell reporter; Potency, µM (top dose mostly 37.9 µM), usual class: inhibitors; 300,000 tested, 1.2% active; calls by dose curve; tested in HEK293 cells; further: nearly all actives have a fitted effect of over 50% in size
Shiga inhibitor = A qHTS for Small Molecule Inhibitors of Shiga Toxin; Vero cells, Shiga toxin protein synthesis inhibition reporter; inhibition, % at 38.7 µM; 290,000 tested, 9.2% active; AID 2315, 2010; in the data active means inhibition mostly above about 28%, no sharp cut-off; inactive means mostly below about 43%
Of the large screens only hits and unclear results are named; the others gave an inactive call. Unless noted, the call rests on the fitted dose curve; in most records, active means well fitted inhibition curve with a large enough effect; inconclusive means small, poorly fitted or top-dose-only effect, or another doubt; inactive means no such curve, though single readings can be large or run the other way.

O=C(NC1CCCCC1)N(Cc1nc2ccccc2c(=O)[nH]1)C1CCCC1	MARV entry inh inconclusive, Pf growth 48h inconclusive
COc1ccc2c(c1)[C@H]1[C@H](CO2)[C@H](c2ccccc2)[C@]2(C)C(=O)Nc3cc(OC)c(OC)cc3C(=O)N12	Pf growth 96h inconclusive, Pf growth 48h 9.3µM (no result: Cycloheximide cs, MARV entry inh, LASV entry inh, Shiga inhibitor)
Cc1ccc(-c2c3c([nH]c(=S)c2C#N)CCCC3)o1	none
Cn1c(Cl)cnc1C1CC(=O)c2cc(Cl)ccc2O1 (stereo not drawn)	Pf growth 96h inconclusive, MARV entry inh 10µM, Pf growth 48h inconclusive, LASV entry inh inconclusive
COCCCn1c(=O)c2sccc2n2c(CCCC(=O)NCc3ccccc3OC)nnc12	Pf growth 96h inconclusive
CCN1C(=O)[C@H]2[C@@H](c3ccc(OC)cc3)N3C(=O)CN(Cc4ccccc4)C(=O)[C@@]3(C)[C@H]2C1=O	none (no result: MARV entry inh, LASV entry inh)
COc1cccc(-n2cnc3sc4c(c3c2=O)CCC4)c1	Pf growth 96h inconclusive
COc1ccc2c(c1)CCc1c(C(=O)NCCN3CCOCC3)noc1-2	none
CCCC(=O)NC(c1ccc(C)cc1)c1ccc2cccnc2c1O (stereo not drawn)	MARV entry inh 2.8µM, Pf growth 48h 3.7µM, LASV entry inh inconclusive
O=C1NC2(CCCCC2)C(=O)N1/N=C/c1ccc(O)cc1O	Cycloheximide cs 38.0, Pf growth 96h inconclusive, MARV entry inh inconclusive, Shiga inhibitor 53.0 (no result: Pf growth 48h)
COc1cc(C)ccc1OCc1cc(C(=O)N(C)CCCN2CCOCC2)no1	Cycloheximide cs 55, Pf growth 96h inconclusive, Shiga inhibitor 96 (no result: MARV entry inh, LASV entry inh)
Cc1cc2nc3ccc(=[N+](C)C)cc-3sc2cc1N	Cycloheximide cs 36, Pf growth 96h 0.033µM, Pf growth 48h 0.037µM, Shiga inhibitor 48 (no result: MARV entry inh, LASV entry inh)
COC(=O)[C@H]1[C@H]2C[C@@H]3c4[nH]c5cc(OC)ccc5c4CCN3C[C@H]2C[C@@H](OC(=O)c2ccc(N)cc2)[C@@H]1OC	Pf growth 96h 13µM, Pf growth 48h 12µM (no result: MARV entry inh, LASV entry inh)
Oc1ccc2ccccc2c1CNc1ccc(Br)cc1	none (no result: MARV entry inh, LASV entry inh)
CS/C(N)=N/N=C/c1ccc2c(c1)OCO2	Cycloheximide cs 25, MARV entry inh inconclusive, Shiga inhibitor 71
COc1cccc(NS(=O)(=O)c2ccc3[nH]cc(C(=O)NC(C)c4ccccc4)c(=O)c3c2)c1 (stereo not drawn)	none (no result: Pf growth 96h, Pf growth 48h)
Cc1c(C)c2c(c(C)c1O)CC[C@@](C)(CCC[C@H](C)CCC[C@H](C)CCCC(C)C)O2	none (no result: MARV entry inh, LASV entry inh)
COc1ccc(OCCNC(=O)c2cccc(Oc3ccc(C(F)(F)F)cc3[N+](=O)[O-])c2)cc1	MARV entry inh inconclusive
Cc1cc(C)c(O)c(-c2cc(C(=O)Nc3ccc(S(=O)(=O)N4CCOCC4)cc3)[nH]n2)c1	MARV entry inh inconclusive, Pf growth 48h 5.9µM, LASV entry inh inconclusive (no result: Pf growth 96h)
CCC(N=c1cc(-c2ccc(OC)c(OC)c2)oc2ccc(C)cc12)C(=O)O (stereo not drawn)	Cycloheximide cs 21, MARV entry inh inconclusive
O=C(CSc1ccc([N+](=O)[O-])cn1)Nc1ccccc1N1CCOCC1	Pf growth 48h inconclusive
CCN(CC)C(=O)C1CCN(Cc2cn(C)nc2-c2ccc(Oc3ccccc3)cc2)CC1	Pf growth 48h 7.38µM (no result: MARV entry inh, LASV entry inh)
N=c1oc2cc(O)ccc2cc1C(=O)Nc1ccccn1	Cycloheximide cs 14, Shiga inhibitor 52 (no result: MARV entry inh, LASV entry inh)
C=CCn1c(O)c(C=Nc2ccccc2)sc1=S	Cycloheximide cs 28, Pf growth 96h inconclusive, LASV entry inh inconclusive, Shiga inhibitor 64
COc1ccc(C(=O)N/N=C/c2sc3ccccc3c2O)cc1	Cycloheximide cs 40, Pf growth 96h inconclusive, MARV entry inh inconclusive, Pf growth 48h inconclusive, LASV entry inh inconclusive, Shiga inhibitor 116
NC(=O)/C=C\c1cn(-c2ccccc2)nc1-c1ccc2c(c1)OCCO2	LASV entry inh inconclusive
O=C(N/N=C/C1CCCCC1)c1ccccn1	Cycloheximide cs 49, Shiga inhibitor 166
C/C(=N\NC(=O)CN(c1ccc(Oc2ccccc2)cc1)S(C)(=O)=O)C(C)(C)C	Cycloheximide cs 33.3, Pf growth 48h inconclusive (no result: MARV entry inh, LASV entry inh)
O=C(/C=C/c1ccccc1)Nc1ccc2c(c1)OCCO2	Cycloheximide cs 25, Pf growth 96h inconclusive, MARV entry inh inconclusive, LASV entry inh inconclusive
COCCCNS(=O)(=O)c1cc2c3c(c1)C(C)C(=O)N3CCC2 (stereo not drawn)	none (no result: MARV entry inh, LASV entry inh)

Screening data as filed in PubChem.
